KDM4E inh: JMJD2E (human) inhibition; B2RXH2; JMJD2E catalytic domain, FDH-coupled NADH fluorescence (FDH is formaldehyde dehydrogenase); Potency, µM (doses to about 57.1 µM), without a hit: top-dose activity change, negative = inhibition, actives largely listed as inhibitors; 230,000 tested, 1.6% active;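 further: potency means the concentration at half of the fitted maximal effect; 0% = wells with enzyme and -100% = buffer wells without enzyme; nearly all actives have a fitted effect of over 50% in size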
Target sequence (B2RXH2 1-337 limits assumed): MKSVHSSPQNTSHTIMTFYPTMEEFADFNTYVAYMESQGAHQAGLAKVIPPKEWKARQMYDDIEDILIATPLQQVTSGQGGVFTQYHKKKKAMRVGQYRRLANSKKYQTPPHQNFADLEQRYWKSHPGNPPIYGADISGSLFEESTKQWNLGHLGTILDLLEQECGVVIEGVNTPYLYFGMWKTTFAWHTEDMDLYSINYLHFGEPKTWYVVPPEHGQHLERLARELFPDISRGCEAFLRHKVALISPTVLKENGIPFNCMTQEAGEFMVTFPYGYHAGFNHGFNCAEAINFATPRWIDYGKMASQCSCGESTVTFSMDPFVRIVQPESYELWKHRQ
ALDH1A1 block: blocks purified human ALDH1A1 activity. P00352. Purified ALDH1A1, NADH fluorescence, propionaldehyde substrate. Potency, µM (doses to about 75.3 µM), inactives show at the highest dose activity, negative = inhibition, actives largely listed as inhibitors. 220,000 tested, 7.3% active. AID 1030;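 further: potency means the concentration at half of the fitted maximal effect; plate controls were no enzyme wells and a reference inhibitor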
PNC assembly inh: inhibitors of perinucleolar compartment assembly; PC3M PTB-GFP, PNC prevalence imaging, 16 h; hits give low values; activity change (PNC), negative = inhibition, % at 10 µM; 140,000 tested, 3.1% active; AID 2417;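 active means readout at or below -70, meaning at least 70% loss of cells showing the perinucleolar compartment, a nuclear body marking cancer cells; inconclusive means readout between -30 and a set limit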;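 further: plate controls were DMSO wells for no effect and camptothecin positive control wells for full effect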
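Compounds are pinned in duplicate onto adhered PC3M cells stably expressing GFP-tagged PTB and incubated 16 h at 37 C. Cells are then fixed, nuclei stained with Hoechst, and PNC-positive cells counted.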
HPGD inh: blocks human HPGD enzyme activity; purified HPGD, NADH fluorescence kinetic, PGE2 substrate; Potency, µM, for the others: top-dose activity change, negative = inhibition, most hits filed as inhibitors; 150,000 tested, 4.3% active; AID 894; further: potency means the concentration at half of the fitted maximal effect
Target sequence (P15428 whole entry, looked up): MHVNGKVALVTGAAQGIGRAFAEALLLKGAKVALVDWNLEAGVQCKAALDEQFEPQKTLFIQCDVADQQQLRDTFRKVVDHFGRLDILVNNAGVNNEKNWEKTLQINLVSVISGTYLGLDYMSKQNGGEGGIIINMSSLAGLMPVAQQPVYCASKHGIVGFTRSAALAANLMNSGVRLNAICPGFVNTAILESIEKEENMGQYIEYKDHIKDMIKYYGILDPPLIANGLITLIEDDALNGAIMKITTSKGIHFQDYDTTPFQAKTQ
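20 nM HPGD preincubated 15 min at room temperature with compound in 50 mM Tris-HCl pH 8, 0.01% Tween 20. Started with 1 mM NAD+ and 30 uM prostaglandin E2; NADH fluorescence (360/450 nm) read 5 times over 30-s intervals, last minus first.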
An asterisk follows results filed as active; ? = inconclusive; · = no result given; [ ] = remark or other dose. A selection: hits, their analogues and other compounds. The true share with any hit is near 11%. Unless noted, the call rests on the fitted dose curve; in most records, active means well fitted inhibition curve with a large enough effect (not every such curve was filed as active); inconclusive means small, poorly fitted or top-dose-only effect, or another doubt; inactive means no such curve, though single readings can be large or run the other way. Unless noted, on the % scale 0 is the no-effect control and ±100 the full control effect.

SMILES | KDM4E inh | ALDH1A1 block | PNC assembly inh | HPGD inh
COc1cccc(CSc2nnc(CSc3nc4nc(C)cc(C)n4n3)s2)c1 | 4% | ? | -28 | 16µM*
O=C1NC[C@H](Cc2ccccc2)N(CC2CCCCC2)C1=O | 5% | · | · | ·
CCN(CCCNC(=O)COc1cc(=O)n(C)c2ccccc12)c1ccccc1 | -2% | -5% | 11 | -9%
COC(=O)CCC(=O)CN | 28µM* | 2% | -19 | -8%
Cc1cccc(NC(=S)NNC(=S)NCc2ccccc2)c1 | 13% | 1.6µM* | 20 | ?
Cn1cccc1/C=N/n1c(-c2ccco2)n[nH]c1=S | 3% | -8% | · | ·
COC(=O)c1ccc(C(NC(=O)c2ccco2)[C@]2(C)C[C@H]2C2CCCCC2)cc1 (stereo not given in full) | -20% | 3.5µM* | · | -11%
CCCOCC1CC2(CC(C)(c3csc(N)n3)OC2=O)C(=O)O1 (stereo not given) | -5% | 2% | -119* | 0%
COc1ccc(CCNC[C@@H](O)c2ccc(O)cc2)cc1OC | 5% | ? | · | -16%
COc1ccc(-c2cc(C(F)(F)F)n3nc(C(=O)NCc4ccco4)cc3n2)cc1 | ? | ? | -114* | ?
Cc1cc2nc(C)c3c(n2n1)CCC3 | ? | -1% | · | ·
COc1ccc2c(c1)c1ncn(CCN3CCCCC3)c(=O)c1n2C | ? | ? | 18 | ?
C=CCNC(=S)NNc1nc(Nc2ccccc2)nc(N2CCCCC2)n1 | 1% | 16µM* | · | ·
COC(=O)N/N=C/c1ccc(-c2cc(Cl)cc(Cl)c2)o1 | -3% | -1% | -26 | -17%
COc1ccc(-c2nc3c(Br)c(N)c(Br)cc3o2)cc1 | ? | 14µM* | -13 | ?
Cc1cc(NC(=O)CCN2C(=O)C3C4C=CC(C4)C3C2=O)ccc1Br (stereo not given) | -2% | ? | · | ·
Cc1ccc(C)c(N(C(=O)c2nsc(Cl)c2Cl)C(C(=O)NC2CCCC2)c2ccc(O)cc2)c1 (stereo not given) | -2% | ? | 19 | -17%
Cc1ccc(S(=O)(=O)Nc2ccc(S(=O)(=O)Nc3cc(C)nc(C)n3)cc2)cc1 | ? | 4µM* | · | ·
N[C@H](C(=O)O)c1nn[nH]n1 | 20µM* | 3% | · | -1%
CCC(NC(=O)Nc1ccc(O)cc1)(C(F)(F)F)C(F)(F)F | -28% | 9% | 1 | -8%
Cc1cc(/C=N/O)c(C)n1-c1ccccc1 | -28% | -7% | 0 | -27%
Cc1ccccc1NS(=O)(=O)c1cc(S(C)(=O)=O)ccc1Cl | 2% | 20µM* | 17 | -2%
O=C(O)CN1C(=O)O[C@@H](c2ccccc2)C1=O | · | 1%[13.5 µM] | · | -7%
O=Cc1cn(-c2ccc(F)cc2)c2ccccc12 | -9% | 2µM* | 34 | -11%
NS(=O)(=O)c1cccc(NC(=O)CSc2nnc(C3CC3)n2Cc2ccccc2)c1 | -7% | · | · | ·
SMILES | KDM4E inh | ALDH1A1 block | PNC assembly inh | HPGD inh
COc1ccc(C2=Nn3c(nnc3-c3ccco3)SC2)cc1 | -6% | ? | -26 | -26%
Cc1ccsc1/C=N/n1c(-c2ccccn2)n[nH]c1=S | -4% | ? | ? | 28µM*
N/C(COc1cc(Cl)cc(Cl)c1)=N\O | 2% | · | · | ·
O=C(c1cc(-c2cccc(O)c2)on1)N1CCCCC1 | 0% | ? | ? | 4.5µM*
COc1c(C(=O)NNC(=O)c2ccccc2Cl)csc1Br | 0% | · | · | ·
Cc1cccc(-n2c(O)c(C=NC3CCS(=O)(=O)C3)c3ccccc3c2=O)c1C (stereo not given) | -21% | · | · | ·
COc1ccc(S(=O)(=O)Nc2ccc(NC(C)=O)cc2)cc1Br | 1% | -4% | · | ·
COc1cc(C(=O)NC(=S)NNC(=O)c2cnccn2)cc(OC)c1OC | 11µM* | -5% | 5 | ?
COCCNC(=O)CN(C(=O)Cn1nnc2ccccc21)c1ccc(C)c(F)c1 | -4% | 3% | -119* | -1%
CC(=O)c1ccc(NC(=O)c2ccc(CSc3ccccc3)o2)cc1 | -18% | -15% | -5 | -28%
COc1ccc(CC(=O)Nc2oc(-c3ccccc3)c(-c3ccccc3)c2C#N)cc1OC | ? | 1% | -100* | ?
c1ccc(CCCCNCC2COc3ccccc3O2)cc1 (stereo not given) | -9% | ? | · | ·
O=C(c1cccc(Br)c1)N1CCN(C(=O)N2CCOCC2)CC1 | 6% | -4% | -3 | -2%
Nc1nc(C2CC(=O)OC23CCCCC3)cs1 (stereo not given) | -3% | ? | -119* | -7%
O=C(C[n+]1cn(C(F)F)c2ccccc21)c1ccc(Br)cc1 | -8% | 8.9µM* | · | ·
COC(=O)CCC(=O)COc1ccccc1C#N | 3% | ? | 9 | 14µM*
Cc1cccc(/C(N)=N/OC(=O)N2c3ccccc3Sc3ccccc32)c1 | 14% | -6% | 0 | 18µM*
CN1CCN(C(=O)c2ccc3ccccc3c2)CC1 | 5% | -3% | 2 | 16µM*
CCCCCc1nnc(NC(=O)Cn2cnc3ccccc3c2=O)s1 | -3% | 1% | -111* | -5%
CCOC(=O)c1c(NC(=O)c2ccoc2C)sc2c1CCC2 | ? | ? | 25 | ?
Cc1ccc(Nc2nnc(SCC(=O)Nc3cccc(S(=O)(=O)NC4=NCCCCC4)c3)s2)cc1 | 0% | -13% | -14 | -18%
CCC1CCCCN1C(=O)CSc1nnc(-c2ccco2)o1 (stereo not given) | 8% | 20µM* | -14 | -4%
CCOc1cc(C(=O)CCC(=O)OCC(=O)NC(=O)NCC(C)C)ccc1O | -3% | · | · | ·
O=C(NC(=S)N1CCN(C/C=C/c2ccccc2)CC1)c1ccc(Cl)nc1 | 0% | 18µM* | · | ·
COc1ccc(C(=O)Oc2ccc(C(=S)N3CCCC3)cc2)cc1OC | 1% | -2% | ? | -10%
SMILES | KDM4E inh | ALDH1A1 block | PNC assembly inh | HPGD inh
Cc1ccc(-c2ccc(/C=C(\C#N)C(=O)Nc3cc(C)nn3-c3ccccc3)o2)cc1 | 9% | 11% | 10 | -8%
CCn1c(SCC(=O)N2CCCc3ccccc32)nnc1-c1ccoc1C | 4% | -5% | -100* | -13%
COC(=O)c1c(N)n(-c2ccc(N3CCOCC3)cc2)c2nc3ccccc3nc12 | 18µM* | 18µM* | 15 | -26%
CCOC(=O)c1sc(NC(=O)CSc2ccccn2)c(C#N)c1C | 4% | 25µM* | 18 | 1%
CC(C)NC[C@@H](O)COc1ccccc1-n1cccc1 | 12% | -2% | · | 1%
CCOC(=O)Nc1nc(-c2ccccc2)c(C(=O)c2ccccc2)s1 | 2% | ? | -83* | -19%
Fc1ccccc1CSc1ccc(-c2ccco2)nn1 | ? | 28µM* | · | ·
C=CCn1cnc2c(nnn2-c2ccc(C)c(C)c2)c1=O | 3% | ? | · | ·
CC(C)CNC(=O)CC(=O)NN=C1CCCC1 | 29% | -2% | -113* | -6%
CC(NC(=O)/C(=C/c1ccc(OC(F)F)cc1)c1ccccc1)c1ccccc1 (stereo not given) | -8% | -2% | -25 | -2%
O=C(COc1ccc([N+](=O)[O-])cc1)Nc1ccc(C(=O)Nc2ccccc2C(=O)O)cc1 | -24% | 13µM* | · | ·

High-throughput results as filed in PubChem BioAssay.
